Bioassay records (PubChem)
Only some compounds are listed: those with a hit (about 3.7% of all), similar ones and a draw of the others.
BoNT F protease = blocks Botulinum neurotoxin F light chain protease; inhibition, % at 10 µM; Multiplex microsphere protease cleavage assay, flow cytometry; actives 0.22% (n = 360,000); in the data active = inhibition above about 35%, passing the limit was not always enough; inconclusive = no clear call, values can overlap the other calls
MazEF act = activators of E. coli MazEF toxin-antitoxin RNase | actives 0.32% (n = 350,000) | AID 504720 | FAM/BHQ RNA-DNA oligo cleavage fluorescence, 5 h | P0AE70 | activation, % at 20 µM; in the data active = activation above about 50%
Target sequence (P0AE70 whole entry, looked up): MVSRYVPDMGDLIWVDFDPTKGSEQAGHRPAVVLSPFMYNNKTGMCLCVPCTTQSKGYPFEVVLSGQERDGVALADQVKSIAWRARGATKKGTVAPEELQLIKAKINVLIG
BoNT-A LC inh2 = BoNT A light chain protease inhibition; AID 588499; multiplex microsphere protease substrate cleavage, flow cytometry; actives 0.17% (n = 360,000); inhibition, % at 10 µM
Autofluor counter = counter-screen for toxin protease inhibitors: compound fluorescence | AID 624483 | compound autofluorescence counterscreen, microsphere flow cytometry; stronger effect = higher value | fluorescence intensity (no concentration beside the values) | actives 3.1% (n = 360,000); in the data active = fluorescence intensity above about 16000; inconclusive = no clear call, values can overlap the other calls
Anthrax LF inh2 = inhibitors of Bacillus anthracis lethal factor protease | actives 0.12% (n = 360,000) | inhibition, % at 10 µM | P15917 | multiplex microsphere protease cleavage assay, LF
Large screens that a line does not name were inactive. Rule as the data show it, unless noted: active = inhibition above about 30%; inconclusive = no clear call, values can overlap the other calls; inactive = below that.

Cc1ccc(Nc2nc(C(=O)NCc3ccco3)cs2)cc1	Autofluor counter 21266
Cc1ccc(S(=O)(=O)NCC(=O)Nc2ccc(C(F)(F)F)cc2)cc1	Autofluor counter 23413
COc1ccc(Cc2c(-c3ccccc3)nc3c4ccccc4ccn23)c(C)c1	none (no result: MazEF act)
Fc1ccccc1CSc1ncnc2c1oc1ccccc12	Autofluor counter 19470
CCN1CCN(Cc2cc(Br)cc(OC)c2O)CC1	Autofluor counter 22198
COC(=O)C(Cc1cnc[nH]1)NC(=O)C1CCC(=O)N1 (centres undefined)	BoNT-A LC inh2 inconclusive, Autofluor counter 22414
CCC1(C)Cc2ccccc2-c2nc(NCCO)n(-c3ccccc3)c(=O)c21 (centres undefined)	Autofluor counter 16333
O=C(Nc1ccc(S(=O)(=O)Nc2ccccn2)cc1)c1cccc(Br)c1	none
Cc1ccc(-n2c(C)cc(/C=N/NC(=O)c3ccc(CN4CCOCC4)cc3)c2C)cc1	Autofluor counter 19963
COc1ccccc1NS(=O)(=O)c1cccc(NC(=O)NCCCl)c1	none
O=C(NCc1ccccn1)c1cccc(NS(=O)(=O)c2ccccc2)c1	none (no result: BoNT F protease, BoNT-A LC inh2, Autofluor counter, Anthrax LF inh2)
CCN1CCCC1CNC(=O)C1CCN(Cc2nc(-c3cccc(Br)c3)oc2C)CC1 (centres undefined)	Autofluor counter 18142
Cc1cc(C)nc(N2CCC(C(=O)Nc3ccc4c(c3)CCC4)CC2)n1	Autofluor counter 21599
CCOCc1nnc(NC(=O)COC)s1	Autofluor counter 23993
COc1ccc(-n2c(O)c(C(C)=NCC3CCCO3)c(=O)[nH]c2=O)cc1 (centres undefined)	none
COc1ccccc1-c1cc(C(=O)NC(C)C)no1	none
CC(=O)Cc1nsc(NC(=O)c2cc(-c3ccccc3Cl)oc2C)n1	none
CCOc1ccc2c(c1)c1nc3ccccc3nc1n2C	MazEF act 98
COc1cc(/C=C2\SC(=S)N(CC(=O)NC(C)(C)C)C2=O)cc(OC)c1OC	none
CCN(CC(=O)NCc1ccc(Cl)cc1)C(=O)c1ccc(C#N)cc1	none
Cc1ccc(C(=O)Nc2ccc(S(=O)(=O)NCc3ccco3)cc2)cc1	Autofluor counter 21876
O=[N+]([O-])c1cccc(-c2ncc3ccccn23)c1	none
COC(=O)C1=CN(c2ccc(OC)cc2)C=C(C(=O)OC)C1c1ccc(C)c([N+](=O)[O-])c1	none
COc1cc(/C=C2/SC(=S)N(CC(=O)NC(C)(C)C)C2=O)cc(OC)c1OC	BoNT-A LC inh2 31
O=c1cc(N2CCN(c3ccccc3)CC2)[nH]c(=O)n1-c1ccccc1Cl	Autofluor counter 21259
COc1ccc(/C=c2\s/c(=C/C(=O)c3ccc(C)cc3)[nH]c2=O)c(OC)c1	MazEF act active
CN(c1ccc(C(=O)N2CCN(Cc3ccc4c(c3)OCO4)CC2)cc1)S(=O)(=O)c1ccccc1	Autofluor counter 23288
O=C(O)C1C(c2ccccc2)C(C(=O)OCc2ccco2)C1c1ccccc1 (centres undefined)	Autofluor counter 23151
COc1ccc(NC(=O)c2cc3ccc4c5ccccc5[nH]c4c3cc2O)cc1	BoNT F protease inconclusive
Cc1[nH]n(-c2ccc([N+](=O)[O-])cc2)c(=O)c1C=NCCN1CCN(C(=O)c2ccc(Br)cc2)CC1	Autofluor counter inconclusive
CCOc1ccccc1-n1c(N)c(C(N)=O)sc1=S	Autofluor counter 16402
CCOc1ccc(N2CC(C(=O)Nc3ccc(S(=O)(=O)N4CCOCC4)cc3)CC2=O)cc1 (centres undefined)	BoNT-A LC inh2 inconclusive, Autofluor counter 23130
COC(=O)[C@@H](NS(=O)(=O)c1ccc(F)cc1Br)C(C)C	none
COc1ccc(-[n+]2c(C)cc(/C=C3\Sc4ccccc4N3C)cc2C)cc1	BoNT-A LC inh2 68 (no result: MazEF act)
COc1ccc(NC(=O)c2ccc3ccccc3n2)cc1S(=O)(=O)N1CCCCC1	none
CC(C)(C)NC(=O)NC(=O)CSc1ccc(S(=O)(=O)N2CCCCC2)cn1	none
COc1ccc(-c2c(S(=O)(=O)c3ccccc3)cnn2-c2ccccc2)cc1	Autofluor counter 21873
CCOC(=O)N1CCN(C(=O)CCNS(=O)(=O)c2ccccc2)CC1	none
CC1c2cc3c(cc2CCN1C(=O)c1cccc(F)c1)OCCCO3 (centres undefined)	none
CCc1cccc(N=c2c([N+](=O)[O-])nn(-c3ccc(Cl)cc3)n2O)c1	Autofluor counter 22799
CCN(CC)CCCNC(=O)c1ccc(OCC(=O)Nc2ccccc2C(F)(F)F)c(OC)c1	none
COC(=O)[C@]12CCCCC=C1N(Cc1cccc3ccccc13)C(=O)[C@H](CC(=O)N1CCN(C(=O)c3ccco3)CC1)C2	none (no result: MazEF act)
O=C(Nc1c(Cl)cc(Cl)cc1-c1nc2ccccc2s1)c1ccc(Br)o1	BoNT-A LC inh2 inconclusive, Autofluor counter 17431
O=C(CSc1nnc(-c2ccccc2F)n1C1CC1)N1CCCC1	none
CCOc1ccc(-n2c(=O)cc(N3CCN(c4ccccc4)CC3)[nH]c2=O)cc1	Autofluor counter 21972
CCc1ccc(NC(=O)CC2NCCNC2=O)cc1 (centres undefined)	none
